# Laboratory results taken from PubChem BioAssay (NCI).
# Compounds without any hit were thinned out: in the full panel of roughly 79,000, 15% have a hit. Unmarked numbers belong to inactive results. The source made the active and inactive calls. Rule as the data show it: active = growth inhibition above about 70%; inactive = the rest.
# Columns and labels:
# [1] = NCI Yeast Anticancer Drug Screen. Data for the rad52 strain (AID 147);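 also: 0% = growth of vehicle-treated control cultures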; details: S. cerevisiae rad52 mutant growth inhibition, active compounds read high
# Summary of the method: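 DNA repair-defective yeast; compound exposure; growth scored against vehicle controls.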
# [2] = NCI Yeast Anticancer Drug Screen. Data for the wt1 strain (AID 149);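 also: 0% = growth of vehicle-treated wt1 cultures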; details: S. cerevisiae wt1 strain (SPY 50644) growth inhibition, active compounds read high
# Summary of the method: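 Each compound is tested on wt1 yeast and the loss of growth versus vehicle gives the inhibition value.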
# [3] = NCI Yeast Anticancer Drug Screen. Data for the rad50EPP+ strain (AID 151);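 also: 0% = growth of vehicle-treated control cultures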; details: S. cerevisiae rad50 mutant strain, active compounds read high
# Summary of the method: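 rad50EPP+ yeast treated with test compounds. Readout: growth vs vehicle control.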
# [4] = NCI Yeast Anticancer Drug Screen. Data for the mgt1 strain (AID 153); details: S. cerevisiae mgt1 mutant growth inhibition, active compounds read high
# Summary of the method: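 Growth inhibition relative to vehicle controls was scored for the mgt1 yeast strain after compound exposure.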
# [5] = NCI Yeast Anticancer Drug Screen. Data for the rad50 strain (AID 155);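 also: 0% = growth of vehicle-only cultures of the same strain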; details: S. cerevisiae rad50 strain growth inhibition, active compounds read high
# Summary of the method: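 Vehicle-treated cultures provide the reference for the growth inhibition reported for compound-exposed, repair-deficient yeast.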
# [6] = NCI Yeast Anticancer Drug Screen. Data for the mec2-1 strain (AID 157); details: S. cerevisiae mec2-1 strain, active compounds read high
# Summary of the method: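 Growth inhibition is read against vehicle-treated controls after compound exposure of the mec2-1 yeast strain, which is defective in DNA damage repair or cell cycle control.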
# [7] = NCI Yeast Anticancer Drug Screen. Data for the rad14 strain (AID 159);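 also: 0% = growth of vehicle-treated control cultures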; details: S. cerevisiae rad14 strain growth inhibition, active compounds read high
# Summary of the method: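 Inhibition of growth is reported for a repair-deficient yeast mutant following compound treatment, calculated relative to cultures that received vehicle.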
# [8] = NCI Yeast Anticancer Drug Screen. Data for the sgs1 mgt1 strain (AID 161);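 also: 0% = growth of cultures given vehicle only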; details: S. cerevisiae sgs1 mgt1 strain, active compounds read high
# Summary of the method: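 Yeast cells carrying a defined DNA-repair defect were exposed to test compounds. Growth inhibition was measured relative to vehicle-treated controls.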
# [9] = NCI Yeast Anticancer Drug Screen. Data for the CLN2oe strain (AID 163);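 also: 0% = growth of vehicle-only control cultures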; details: S. cerevisiae CLN2oe strain, active compounds read high
# Summary of the method: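 Compound-treated yeast; growth vs vehicle ctrl = % inhibition. Genetically altered strain (cell-cycle control).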
# [10] = NCI Yeast Anticancer Drug Screen. Data for the cln2 rad14 strain (AID 165);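 also: 0% = growth equal to vehicle treated cultures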; details: S. cerevisiae cln2 rad14 strain, active compounds read high
# Summary of the method: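 Growth inhibition, relative to vehicle-treated controls, is the read-out. The test organism is a yeast strain with defined genetic alterations, cln2 rad14.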
# [11] = NCI Yeast Anticancer Drug Screen. Data for the bub3 strain (AID 167); details: S. cerevisiae bub3 mutant strain, active compounds read high
# Summary of the method: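 Mutant yeast screening strain plus compound; vehicle-treated cultures serve as the 0% inhibition reference.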
# [12] = NCI Yeast Anticancer Drug Screen. Data for the wt2 strain (AID 169); details: S. cerevisiae wt2 strain growth inhibition, active compounds read high
# Summary of the method: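 Compound exposure of yeast; growth compared with vehicle controls; inhibition reported.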
# [13] = NCI Yeast Anticancer Drug Screen. Data for the mlh1 strain (AID 171);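 also: 0% = growth of vehicle-treated control cultures of the same strain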; details: S. cerevisiae mlh1 strain growth inhibition, active compounds read high
# Summary of the method: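 Compounds are applied to a genetically altered yeast strain, and its growth is compared with that of vehicle-treated cultures to give percent inhibition.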
# [14] = NCI Yeast Anticancer Drug Screen. Data for the sgs1 strain (AID 173);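 also: 0% = growth of vehicle-only control cultures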; details: S. cerevisiae sgs1 mutant, active compounds read high
# Summary of the method: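 Compounds applied to genetically altered yeast; growth compared with vehicle-treated cultures to give % inhibition.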
# [15] = NCI Yeast Anticancer Drug Screen. Data for the mlh1 rad18 strain (AID 175); details: S. cerevisiae mlh1 rad18 strain growth inhibition, active compounds read high
# Summary of the method: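 Cells of a genetically altered yeast strain, deficient in DNA damage repair, were treated with compound. Their growth was then compared with that of vehicle-treated cultures to give inhibition.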
# [16] = NCI Yeast Anticancer Drug Screen. Data for the rad18 strain (AID 177); details: S. cerevisiae rad18 mutant growth inhibition, active compounds read high
# Summary of the method: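 Compounds are applied to a repair-deficient yeast strain, and growth is compared with that of vehicle-treated cultures to give percent inhibition.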
# [17] = at 5.0 µM (retest, dose inferred, filed as 0.5)
# [18] = at 50.0 µM (retest, dose inferred, filed as 5.0)
structure (smiles),measurement,setting,value
CCC(C)COC(=O)Nc1cccc(Cl)c1 (stereo not drawn),growth inhibition,[1]; at 1.2 µM,5%
same,growth inhibition,[1]; at 3.7 µM,6%
same,growth inhibition,[1]; at 11.0 µM,11%
same,growth inhibition,[1]; at 33.0 µM,59%
same,growth inhibition,[1]; at 100.0 µM,91% (active)
same,growth inhibition,[2]; at 1.2 µM,1%
same,growth inhibition,[2]; at 3.7 µM,-1%
same,growth inhibition,[2]; at 11.0 µM,0%
same,growth inhibition,[2]; at 33.0 µM,6%
same,growth inhibition,[2]; at 100.0 µM,99% (active)
same,growth inhibition,[3]; at 1.2 µM,6%
same,growth inhibition,[3]; at 3.7 µM,15%
same,growth inhibition,[3]; at 11.0 µM,39%
same,growth inhibition,[3]; at 33.0 µM,61%
same,growth inhibition,[3]; at 100.0 µM,72% (active)
same,growth inhibition,[4]; at 1.2 µM,-7%
same,growth inhibition,[4]; at 3.7 µM,0%
same,growth inhibition,[4]; at 11.0 µM,-8%
same,growth inhibition,[4]; at 33.0 µM,29%
same,growth inhibition,[4]; at 100.0 µM,99% (active)
same,growth inhibition,[5]; at 1.2 µM,9%
same,growth inhibition,[5]; at 3.7 µM,22%
same,growth inhibition,[5]; [17],-7%
same,growth inhibition,[5]; at 11.0 µM,25%
same,growth inhibition,[5]; at 33.0 µM,68%
same,growth inhibition,[5]; [18],54%
same,growth inhibition,[5]; at 50.0 µM,98.9% (active)
same,growth inhibition,[5]; at 100.0 µM,99% (active)
same,growth inhibition,[6]; at 1.2 µM,-5%
same,growth inhibition,[6]; at 3.7 µM,-10%
same,growth inhibition,[6]; [17],-1%
same,growth inhibition,[6]; at 11.0 µM,-34%
same,growth inhibition,[6]; at 33.0 µM,-1%
same,growth inhibition,[6]; [18],32%
same,growth inhibition,[6]; at 50.0 µM,98.1% (active)
same,growth inhibition,[6]; at 100.0 µM,98% (active)
same,growth inhibition,[7]; at 1.2 µM,3%
same,growth inhibition,[7]; at 3.7 µM,2%
same,growth inhibition,[7]; at 11.0 µM,2%
same,growth inhibition,[7]; at 33.0 µM,34%
same,growth inhibition,[7]; at 100.0 µM,99% (active)
same,growth inhibition,[8]; [17],-4%
same,growth inhibition,[8]; [18],53%
same,growth inhibition,[8]; at 50.0 µM,98.8% (active)
same,growth inhibition,[9]; at 1.2 µM,0%
same,growth inhibition,[9]; at 3.7 µM,1%
same,growth inhibition,[9]; at 11.0 µM,-7%
same,growth inhibition,[9]; at 33.0 µM,4%
same,growth inhibition,[9]; at 100.0 µM,99% (active)
same,growth inhibition,[10]; [17],-24%
same,growth inhibition,[10]; [18],1%
same,growth inhibition,[10]; at 50.0 µM,97.5% (active)
same,growth inhibition,[11]; at 1.2 µM,-2%
same,growth inhibition,[11]; at 3.7 µM,-4%
same,growth inhibition,[11]; [17],-14%
same,growth inhibition,[11]; at 11.0 µM,12%
same,growth inhibition,[11]; at 33.0 µM,27%
same,growth inhibition,[11]; [18],25%
same,growth inhibition,[11]; at 50.0 µM,98.6% (active)
same,growth inhibition,[11]; at 100.0 µM,99% (active)
same,growth inhibition,[12]; at 1.2 µM,-2%
same,growth inhibition,[12]; at 3.7 µM,-2%
same,growth inhibition,[12]; at 11.0 µM,-2%
same,growth inhibition,[12]; at 33.0 µM,82% (active)
same,growth inhibition,[12]; at 100.0 µM,99% (active)
same,growth inhibition,[13]; at 1.2 µM,-6%
same,growth inhibition,[13]; at 3.7 µM,-5%
same,growth inhibition,[13]; at 11.0 µM,-7%
same,growth inhibition,[13]; at 33.0 µM,57%
same,growth inhibition,[13]; at 100.0 µM,99% (active)
same,growth inhibition,[14]; at 1.2 µM,0%
same,growth inhibition,[14]; at 3.7 µM,2%
same,growth inhibition,[14]; at 11.0 µM,7%
same,growth inhibition,[14]; at 33.0 µM,87% (active)
same,growth inhibition,[14]; at 100.0 µM,99% (active)
same,growth inhibition,[15]; [17],-9%
same,growth inhibition,[15]; [18],69%
same,growth inhibition,[15]; at 50.0 µM,97.5% (active)
same,growth inhibition,[16]; at 1.2 µM,4%
same,growth inhibition,[16]; at 3.7 µM,5%
same,growth inhibition,[16]; at 11.0 µM,1%
same,growth inhibition,[16]; at 33.0 µM,27%
same,growth inhibition,[16]; at 100.0 µM,98% (active)
